Data from PubChem BioAssay (NCI).
Compounds without any hit were thinned out: in the full panel of roughly 79,000, 15% have a hit. No stated cut-off is given here; in the data, active means growth inhibition above about 70%; inactive means the rest.

Legend:
[1] = NCI Yeast Anticancer Drug Screen. Data for the rad50 strain (AID 155);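 further: 0% = growth of vehicle-only cultures of the same strain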; details: S. cerevisiae rad50 strain growth inhibition; at 50.0 µM; hits give high values
How it was run: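 Cells are treated with compound, grown, and their growth is then scored against vehicle-only cultures of the same repair-deficient yeast strain.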

[2] = NCI Yeast Anticancer Drug Screen. Data for the mec2-1 strain (AID 157); details: S. cerevisiae mec2-1 strain, at 50.0 µM, hits give high values
How it was run: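 Strain: mec2-1 (DNA repair/cell cycle alteration). Compound exposure, then growth measured; inhibition expressed relative to vehicle.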

[3] = NCI Yeast Anticancer Drug Screen. Data for the sgs1 mgt1 strain (AID 161);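 further: 0% = growth of cultures given vehicle only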; details: S. cerevisiae sgs1 mgt1 strain, at 50.0 µM, hits give high values
How it was run: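 Test agents were incubated with a DNA-repair-mutant yeast strain. Growth was then read and compared against vehicle-treated controls.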

[4] = NCI Yeast Anticancer Drug Screen. Data for the cln2 rad14 strain (AID 165);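 further: 0% = growth equal to vehicle treated cultures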; details: S. cerevisiae cln2 rad14 strain, at 50.0 µM, hits give high values
How it was run: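 Compounds are applied to the cln2 rad14 yeast strain, and growth is then compared with that of vehicle-treated cultures to give inhibition.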

[5] = NCI Yeast Anticancer Drug Screen. Data for the bub3 strain (AID 167); details: S. cerevisiae bub3 mutant strain, at 50.0 µM, hits give high values
How it was run: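 Part of a panel of yeast mutants defective in DNA damage repair or cell cycle regulation. Each strain is grown with compound, and inhibition is calculated relative to solvent-treated cultures.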

[6] = NCI Yeast Anticancer Drug Screen. Data for the mlh1 rad18 strain (AID 175); details: S. cerevisiae mlh1 rad18 strain growth inhibition; at 50.0 µM; hits give high values
How it was run: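 Read-out is yeast growth inhibition, calculated against vehicle-only controls. The compound was applied to a strain engineered with DNA damage repair alterations.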

Measured: growth inhibition

O=C(COc1ccc(Cl)c(Cl)c1)Nc1ccccc1S(=O)(=O)F
inactive: [1] 27.6% | [2] -5.35% | [3] -3.8% | [4] 21.6% | [5] 5.15% | [6] 21.4%

Oc1ccccc1I
inactive: [1] 11.9% | [2] 4.85% | [3] -57% | [4] -8.7% | [5] -42.9% | [6] -14.2%

COc1ccc(C)cc1C(=O)C[n+]1ccc2ccccc2c1
inactive: [1] -10.4% | [2] -0.8% | [3] -25.1% | [4] -21.4% | [5] -6.5% | [6] 0.15%

CC(=O)CC(C)=O.CC(=O)CC(C)=O.CC(=O)CC(C)=O.CC(=O)CC(C)=O.[Zr]
inactive: [1] 7.2% | [2] 28.6% | [3] 10.4% | [4] 29.6% | [5] 38.6% | [6] 30.1%

COC(=O)C1C(OC(=O)c2ccccc2)CC2CCC1N2C(N)=O (stereo not given)
inactive: [1] -12.6% | [2] -0.75% | [3] -8.05% | [4] -23% | [5] -15.9% | [6] 3.3%

N#CCCSCCC#N
inactive: [1] 25.4% | [2] 6.55% | [3] 14.1% | [4] 3.7% | [5] 6.8% | [6] 4.6%

O=N[O-].O=N[O-].[NH2-].[NH2-].[NH2-].[NH2-].[Ni]
inactive: [1] 0.55% | [2] 7% | [3] 19.6% | [4] -48.7% | [5] -14.8% | [6] 13.3%

CN1CCN(c2cc3nsnc3c3nsnc23)CC1
inactive: [1] 0.3% | [2] -7.3% | [3] -15.1% | [4] 8.6% | [5] -12.7% | [6] 18.1%

CC1(C)C(=O)CC[C@@]2(C)C1=CC[C@@H]1[C@@H]2CC[C@@]2(C)[C@H]1CC[C@]2(C)O
inactive: [1] 5.75% | [2] -14.8% | [3] 11.6% | [4] -21% | [5] 3.8% | [6] 7.05%

CCN(CC)C(=S)Cl
inactive: [1] -35.4% | [2] -29.4% | [3] -0.5% | [4] -2.15% | [5] 19.1% | [6] -24.5%

C[C@]12CC[C@H]3[C@@H](CCC4=C[C@@H](OC5OCC(OC6OC(CO)C(O)C(O)C6O)C(O)C5O)CC[C@@]43C=O)[C@@]1(O)CCC2C1=CC(=O)OC1 (stereo not given in full)
inactive: [1] -31.8% | [2] -20.4% | [3] -29.6% | [4] -4.1% | [5] -16.7% | [6] 2.2%

O=c1ccc(=O)[nH][nH]1.[Zn+2]
inactive: [1] -18.2% | [2] 5.1% | [3] -4.8% | [4] -7.2% | [5] -4% | [6] -22.1%

CN(C)C1=C(N2CC2)C(=O)C(N(C)C)=C(N2CC2)C1=O
inactive: [1] 17.2% | [2] 9.9% | [3] 14.6% | [4] 9.3% | [5] 1% | [6] 23.7%

c1ccc(-c2c[se]nn2)cc1
inactive: [1] 4.65% | [2] -10.1% | [3] -2.6% | [4] -26.6% | [5] -11.2% | [6] 10.1%

CC(=O)[CH-]C(C)=O.F[P-](F)(F)(F)(F)F.[Co+3].[NH-]CC[NH-].[NH-]CC[NH-]
inactive: [1] -1.2% | [2] -15.4% | [3] -12.2% | [4] -29.9% | [5] -4.35% | [6] -5.35%

CCC1(CCBr)C(=O)NC(=O)NC1=O
inactive: [1] -33.6% | [2] 3.35% | [3] 11.8% | [4] -34.5% | [5] 21.6% | [6] 2.3%

Cc1cc(NC(=O)/C=C/c2ccc([N+](=O)[O-])cc2Cl)ccc1S(=O)(=O)F
inactive: [1] -30.5% | [2] -8.5% | [3] -5.6% | [4] -17.4% | [5] 2.85% | [6] -32.5%

COc1cc(C2c3cc4c(cc3OC(O)C2C)OCO4)cc(OC)c1O (stereo not given)
inactive: [1] -13.2% | [2] -49.9% | [3] -23.9% | [4] 8.25% | [5] -2.9% | [6] -5.75%

CCCCC(CC)CC1C(=O)NC(=S)NC1=O (stereo not given)
inactive: [1] -3.7% | [2] 5.55% | [3] -17.8% | [4] -37.1% | [5] -0.05% | [6] 6.35%

c1ccc(C(c2ccccc2)C2CCNCC2)cc1
inactive: [1] 29.1% | [2] 6.8% | [3] 3.2% | [4] 16.2% | [5] 32.6% | [6] 2.85%
